Most compounds without a hit are left out; they make up all but 8% or so of the library.
TSHR antagonist: Antagonists of the Thyroid Stimulating Hormone Receptor: HTS campaign; Thyrotropin receptor (Homo sapiens), P16473; TSHR-expressing cells, TSH-stimulated cAMP HTRF, 2 h; stronger effect = lower value; activity change, negative = inhibition, % at 11.5 µM; 330,000 tested, 0.2% active; AID 504810, 2011;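 active = activity change below a set negative limit, meaning inhibition stronger than a set level, cut at about -70% in these data; inconclusive = activity change between two set negative limits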
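TSHR-expressing cells were treated with compounds, then stimulated with TSH at EC80 (4nM final) for 2 hours at 37 deg C. Cellular cAMP was measured by HTRF competition between lysate cAMP and cAMP-d2 for a cryptate-labelled anti-cAMP antibody.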
FBPA coupling cs: qHTS Assay for Inhibitors of Fructose-1,6-bisphosphate Aldolase from Giardia Lamblia: Coupling assay counterscreen; 290,000 tested, 0.67% active; activity change, negative = inhibition, % at 58.2 µM, hits read low; AID 2472, 2010; coupling enzyme system counterscreen, AmpLite Red fluorescence; in the data active = activity change below about -30%
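Coupling enzymes only (glyceraldehyde-3-phosphate) + compound, at 57.5 uM final, 10 min RT; add substrate/coupling/AmpLite Red mix, 20 min RT; fluorescence ex 525/em 598 nm. Actives flag coupling-system interference.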
ELG1 DNA repair: qHTS screen for small molecules that inhibit ELG1-dependent DNA repair in human embryonic kidney (HEK293T) cells expressing luciferase-tagged ELG1 | HEK293T ELG1-luciferase reporter, luminescence, 16 h; DNA damage induced by 5-fluorouridine | Potency, µM (doses to about 46.1 µM), for inactives: top-dose activity change, negative = inhibition, hits mostly inhibitors | 330,000 tested, 2.3% active; note: potency is the fitted concentration of half-maximal effect; nearly all actives have a fitted effect of over 55% in size
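5-Fluorouridine DNA damage + compound/DMSO, 2,000 cells/well, 16 h, 37 °C/5% CO2. ONE-Glo, 30 min RT, luminescence. Readout = decrease in reporter signal.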
VP16 counter: VP16 counterscreen qHTS for inhibitors of ROR gamma transcriptional activity. Drosophila S2 Gal4-VP16 UAS-luciferase, luminescence, 20 h. Potency, µM (series often up to 53.6 µM), without a hit: top-dose activity, negative = inhibition, hits mostly inhibitors. 310,000 tested, 3.5% active. AID 2546, 2010;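 note: Gal4-VP16 expression switched on by copper sulfate through the metallothionein promoter; potency is the fitted concentration of half-maximal effect; nearly all actives have a fitted effect of over 50% in size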
RORgamma inh: qHTS for inhibitors of ROR gamma transcriptional activity | Nuclear receptor ROR-gamma (Mus musculus), P51450 | Drosophila S2 Gal4-RORgamma UAS-luciferase reporter, 20 h | Potency, µM (top dose mostly 53.6 µM), inactives show top-dose activity change, negative = inhibition, most hits filed as inhibitors | 310,000 tested, 5.4% active; note: potency is the fitted concentration of half-maximal effect; nearly all actives have a fitted effect of over 60% in size
Target sequence (P51450 whole entry, looked up, the tested form may be a part): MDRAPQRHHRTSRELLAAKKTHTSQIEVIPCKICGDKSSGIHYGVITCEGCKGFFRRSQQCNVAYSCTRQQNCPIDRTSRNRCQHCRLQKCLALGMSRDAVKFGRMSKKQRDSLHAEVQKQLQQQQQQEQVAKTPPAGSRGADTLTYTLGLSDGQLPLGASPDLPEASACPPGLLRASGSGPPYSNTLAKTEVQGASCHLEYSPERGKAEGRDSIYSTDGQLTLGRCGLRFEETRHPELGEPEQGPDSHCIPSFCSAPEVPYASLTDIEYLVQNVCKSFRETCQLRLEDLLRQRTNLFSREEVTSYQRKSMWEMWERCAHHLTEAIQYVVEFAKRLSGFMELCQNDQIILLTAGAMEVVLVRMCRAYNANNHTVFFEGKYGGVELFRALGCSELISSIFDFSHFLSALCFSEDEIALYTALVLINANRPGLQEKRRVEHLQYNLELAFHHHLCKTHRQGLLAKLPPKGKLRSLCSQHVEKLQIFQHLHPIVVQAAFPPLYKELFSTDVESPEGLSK
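Drosophila S2 cells stably expressing Gal4-DBD/mouse RORγ fusion under metallothionein promoter plus UAS-luciferase; compound 1 h, then 700 uM CuSO4 induction for 20 h at ambient temperature; inhibition read as reduced luminescence.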
Numbers without * were called inactive; ? = inconclusive; . = not tested or not shown; [ ] = dose if it differs, or a comment. Unless noted, calls come from the whole dose curve; as a rule, active = well fitted curve in the direction sought with a large enough effect; inconclusive = small, poorly fitted or top-dose-only effect, or another doubt; inactive = no such curve, though single readings can be large; an effect the other way counts as inactive or inconclusive. % is set by controls: 0 for no effect and ±100 for the full control effect.

SMILES | TSHR antagonist | FBPA coupling cs | ELG1 DNA repair | VP16 counter | RORgamma inh
CCn1c(-c2cc(-c3ccc(C)c(C)c3)nc3ccccc23)n[nH]c1=S | -15.3 | -2.6 | ? | -17.5% | 10µM*
COc1ccc2oc(C(=O)OCC(=O)N(C)C3CCS(=O)(=O)C3)c(C)c2c1 (stereo unspecified) | 0.5 | . | 2.0% | . | .
CC(C)C[C@H](NC(=O)C1CC(=O)N(c2ccc3c(c2)OCCO3)C1)C(=O)N1CCCCC1 (stereo partly specified) | -2.8 | 1.9 | 8.7% | 4.8% | 0.9%
CCOc1cc(N2CCOCC2)c(OCC)cc1NC(=O)c1ccc(C)cc1 | -14.4 | -30.6* | ? | ? | 24.9%
Cc1ccc(OCCNC(=O)CCNS(=O)(=O)c2ccc3ccccc3c2)cc1 | 2.7 | . | -14.4% | . | .
COc1ccc(C(=O)Nc2cccc(NC(=O)c3ccc(OC)c(OC)c3)n2)cc1OC | -18.7 | 0.1 | 2.91µM* | -1.1% | ?
COc1ccc2[nH]c(C)c(CCNC(=S)Nc3cc(C)ccc3C)c2c1 | -4.8 | 1.0 | 6.2% | ? | 5.01µM*
N/C(=N\OC(=O)c1cc(Br)ccc1Cl)c1ccccn1 | 16.6 | -0.4 | ? | ? | -44.1%
O=C(O)c1ccc(Nc2nc3c(s2)CCCC3)cc1 | -2.2 | 0.0 | ? | 3.55µM* | 1.26µM*
COc1ccc(Br)cc1/C=C/C(=O)Nc1ccc(C)cc1 | -20.2 | -1.2 | 20.6µM* | -0.1% | 40.8%
O=C(NCC1CCCN(Cc2cccc(C(F)(F)F)c2)C1)c1ccc(F)cc1 (stereo unspecified) | 11.6 | -1.7 | -11.8% | -2.7% | -0.3%
Nc1nc(NC(=O)C(Cl)(Cl)Cl)nn1-c1ccccc1 | 6.2 | 3.6 | -0.1% | ? | 12.6µM*
COC(=O)N1C(c2ccccc2)=Cc2ccccc2C1CC(C)=O (stereo unspecified) | . | 0.3 | . | . | .
CCCCCC(O)c1ccc([C@H]2CCC(=O)[C@@H]2CCCCCCC(=O)O)cc1 (stereo partly specified) | . | 6.2 | . | -7.6% | 3.7%
COC(=O)c1sc(NC(=O)c2ccco2)nc1C | 3.8 | -0.6 | ? | -11.8% | 30.9%
Nc1nc(N)nc(Cc2ccccc2O)n1 | 16.4 | . | 15.0% | . | .
CCCCCCCn1c2c(c(=N)c3c1CCC3)CCCC2 | -18.9 | 0.2 | ? | 5.62µM* | 6.31µM*
CC(Cc1cccs1)NC(=S)Nc1ccc(Cl)cc1 (stereo unspecified) | -3.0 | 3.2 | 1.9% | 14.1µM* | 7.08µM*
Cc1cc2c(cc1Cl)N(C(=O)Nc1ccc(Oc3cccnc3C)nc1)CC2 | -20.5 | . | . | . | .
O=C(Nc1ccc(Cl)c(Cl)c1)Nc1ccc(Br)cc1F | -49.2 | -2.6 | ? | 12.6µM* | ?
S=C(NCc1ccco1)Nc1ccc(Br)cn1 | 5.6 | 1.1 | 1.7% | 3.55µM* | 3.16µM*
N#C/C(=C\c1cccs1)C(=O)Nc1nccs1 | -2.7 | 1.0 | ? | ? | 7.08µM*
COc1cccc2[nH]c3c(N4CC(C)CC(C)C4)ncnc3c12 (stereo unspecified) | -6.1 | -0.6 | 14.6µM* | -10.7% | ?
CCN(CCCNC(=O)CCn1c(=S)[nH]c2cc3c(cc2c1=O)OCO3)c1cccc(C)c1 | -14.4 | . | 26.7% | ? | ?
Cc1ccc(C(=O)O/N=C(\N)c2ccccc2)c(Cl)c1 | -1.8 | -0.4 | ? | 8.91µM* | 4.47µM*
SMILES | TSHR antagonist | FBPA coupling cs | ELG1 DNA repair | VP16 counter | RORgamma inh
COc1ccccc1NC(=S)NCc1ccccn1 | -5.7 | 1.8 | 14.6% | ? | ?
Cc1[nH][nH]c(=O)c1C(c1ccc(-c2ccc(Cl)c(Cl)c2)o1)c1c(C)[nH][nH]c1=O | 3.1 | -45.4* | -2.7% | -3.4% | -34.1%
S=c1[nH]nc(C2CCCCC2)n1/N=C/c1ccco1 | -10.0 | 2.3 | -6.5% | ? | ?
O=c1[nH]c2ccc(Cl)cc2c(-c2ccccc2)c1[N+](=O)[O-] | -10.8 | 1.7 | 1.3% | -9.2% | 1.26µM*
CC1(c2ccccc2)NC(=O)N(CC(=O)N2CCN(S(=O)(=O)c3ccccc3[N+](=O)[O-])CC2)C1=O (stereo unspecified) | -4.4 | . | ? | 4.6% | -13.9%
CC1=CC(C)(C)N2C(=O)C3(SCC(=O)N3c3ccc(F)cc3)c3cc(C)cc1c32 (stereo unspecified) | -17.3 | -2.6 | 0.0% | 0.1% | 15.8µM*
COc1ccccc1C(=O)N/C(=N/c1nc(C)cc(C)n1)Nc1ccccc1 | -7.8 | -0.9 | ? | ? | 10µM*
CCNC(=O)c1ccccc1-c1nc(-c2ccccc2OC)no1 | -3.5 | 0.1 | 0.0% | -13.8% | -12.4%
CC(C)CCNC(=O)CN1N=C(c2ccc(Cl)cc2)CCC1=O | 1.8 | -1.1 | -10.4% | 4.4% | 14.9%
O=C(Oc1ccc2ccccc2c1)C1CCC1 | -5.1 | -0.2 | 4.8% | -4.0% | 32.7%
COc1cccc(/C=N/n2c(N)c(S(=O)(=O)c3cccs3)c3nc4ccccc4nc32)c1 | -2.2 | 0.6 | ? | -2.0% | -19.6%
CCc1nnc(N/N=C/c2ccc(-c3ccc([N+](=O)[O-])cc3)o2)n1N | 25.0 | -37.2* | 15.9% | ? | 3.55µM*
CN1CCN(C(=O)C2CCC(=O)N(CCc3cccc(F)c3)C2)CC1 (stereo unspecified) | 10.5 | . | 9.4% | -2.8% | -18.4%

Source: PubChem (National Center for Advancing Translational Sciences (NCATS))
